Here are results for seven compounds from PubChem BioAssay (NCI).

Structures are written as SMILES. The panel holds about 83,000 compounds, 20% with a hit somewhere; the sample as a whole holds those more often.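 The endpoint reported here, percent growth, reads 100 for growth as untreated, 0 for no net growth and -100 for all cells dead.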 Values without a mark were called inactive. Activity calls are given as the source filed them. The calls were made as follows: active = growth percent below 10; inactive = the rest.

Assay in all cases: NCI-60 one-dose screen, 48 h (100 = growth as untreated, 0 = no growth, -100 = all killed)
Conditions in all cases: 10 µM unless noted

Assay [1] deals with SK-MEL-2 melanoma.
The test system of assay [2] is EKVX NSCLC.
The test system of assay [3] is SN12C renal.
The subject of assay [4] is UO-31 renal.
In assay [5] the test system is TK-10 renal.
Assay [6] has as its system ACHN renal.
Assay [7] has as its system CAKI-1 renal.
Assay [8] deals with A498 renal.
Assay [9] concerns CCRF-CEM leukemia.
The subject of assay [10] is MOLT-4 leukemia.
Assay [11] has as its system SR leukemia.
Assay [12] deals with RPMI-8226 leukemia.
Assay [13] deals with OVCAR-8 ovarian.
For assay [14], the system named is OVCAR-5 ovarian.
Assay [15] has as its system OVCAR-4 ovarian.
The subject of assay [16] is SK-OV-3 ovarian.
In assay [17] the test system is IGROV1 ovarian.
Assay [18] deals with OVCAR-3 ovarian.
The test system of assay [19] is HS 578T breast.
In assay [20] the test system is NCI/ADR-RES ovarian.

For the compound `Cc1c[n+](Cc2ccc3ccccc3c2)cn1Cc1ccc2ccccc2c1`, the growth is -48.5% (active) in assay [1]; 38.1% in assay [2]; 7.56% (active) in [3]; 77.6% in [4]; -4.54% (active) in assay [5]; 89.5% in [6]. Besides, the growth in assay [7] was 94%; in [8], 50.1%; in assay [9] it was 3.95% (active); in assay [10], -3.59% (active); in assay [11], -47.2% (active); in [12], -42.4% (active). Besides, the growth in [13] was 2.04% (active); in [14] it was 27.1%; in [15], -7.39% (active); in [16], 35.3%; in assay [17], -16.3% (active); in [18], -2.44% (active). Besides, the growth in assay [19] was 46.8%; in assay [20], 101%.
Take `CC(C)(C)CC(C)(C)NC(=O)Nc1ncccc1OCc1ccccc1`: the growth in assay [1] was 83.5%; in assay [2], 93.3%; in assay [3], 89.5%; in assay [4], 73.9%; in assay [5] it was 96.3%; in [6] it was 94.4%. Moreover, the growth was 80.2% in assay [7]; 92.7% in assay [8]; 94.2% in assay [9]; 89.1% in assay [10]; 89.4% in assay [11]; 84.9% in assay [12]. Moreover, the growth is 99.4% in assay [13]; 91.6% in [14]; 84.3% in [15]; 104% in [16]; 93.9% in assay [17]; 98.5% in [18]. Also, the growth in assay [19] is 106%; in [20], 86.2%.
`COc1ccc(C2CC(c3ccc(Nc4nc(Nc5ccccc5)nc(Nc5ccccc5)n4)cc3)=NN2C(C)=O)cc1` (stereo not given): the growth in [1] was 68.5%; in [2] it was 132%; in assay [3] it was 95.7%; in assay [4] it was 78.3%; in assay [5] it was 104%; in [6] it was 100%. Further, the growth in [7] was 105%; in assay [8], 95.5%; in [9] it was 88.6%; in assay [10], 71.2%; in assay [11], 88.2%; in assay [12] it was 73.7%. In addition, the growth was 83% in assay [13]; 104% in assay [14]; 89.7% in [15]; 124% in [16]; 118% in assay [17]; 91.4% in assay [18]. For the same compound, the figures for the growth in assay [19] and in assay [20] were 102% and 89.7%, respectively.
Regarding `Cc1cccc(/C=C/c2c(C(=O)/C=C/c3ccccc3)c(C)nc3ccccc23)c1`, the growth in [1] was -60.8% (active); in [2] it was 0.995% (active); in assay [3], -44.3% (active); in [4], -94.2% (active); in assay [5] it was -6.55% (active); in [6], -23% (active). Also, the growth is -36.2% (active) in [7]; -38.2% (active) in assay [8]; 6.17% (active) in assay [9]; 5.83% (active) in [10]; 11.8% in [11]; -11.6% (active) in assay [12]. Moreover, the growth was -13.7% (active) in [13]; -37.9% (active) in [14]; 2.06% (active) in [15]; 33.7% in assay [16]; -27.6% (active) in assay [17]; -50.6% (active) in assay [18]. The growth in [19] was 18.9%; in assay [20], -8.03% (active).
For `C=C1C(=O)O[C@H]2[C@H]1CC/C(COC(=O)NCc1ccc(Cn3c(=O)sn(CCCCC)c3=O)cc1)=C\CC[C@@]1(C)O[C@@H]21`, the growth in assay [1] is 76.3%; in [2] it was 84.3%; in [3], 22.8%; in [4], 6.58% (active); in [5], 2.53% (active); in [6], 26.5%. Further, the growth in [7] is 36.4%; in assay [8], 84.9%; in assay [9], -22% (active); in assay [10] it was -15% (active); in [11], 3.58% (active); in [12] it was -22.8% (active). The growth in [13] was 58%; in assay [14], 72.5%; in [15] it was 29.5%; in assay [16] it was 93.6%; in [17], 24.1%; in assay [18] it was -56.1% (active). In addition, the growth in assay [19] was 71%; in [20] it was 99.8%.
On to `COc1cc2c(cc1OC)C(C)N(S(N)(=O)=O)CC2` (stereo not given), for which the growth is 106% in assay [1]; 107% in assay [2]; 88.7% in assay [3]; 81.9% in assay [4]; 103% in assay [5]; 102% in [6]. In addition, the growth was 101% in assay [7]; 102% in assay [8]; 80% in assay [9]; 91.8% in [10]; 82.3% in assay [11]; 96.4% in assay [12]. The growth in [13] was 97%; in assay [14] it was 82.6%; in [15] it was 105%; in [16], 103%; in assay [17], 97.9%; in assay [18] it was 99.2%. For the same compound, the growth in assay [19] was 105%; in [20], 96.9%.
`CCOC(=O)[C@@H]1CSC(CC)=C(C(=O)O)N1`: the growth is 111% in assay [1]; 105% in [2]; 98.4% in [3]; 85.1% in [4]; 110% in assay [5]; 97.6% in assay [6]. The growth is 97.1% in assay [7]; 108% in assay [8]; -12.6% (active) in assay [9]; -5.82% (active) in assay [10]; -11.1% (active) in assay [11]; -32% (active) in assay [12]. Also, the growth was 101% in assay [13]; 107% in assay [14]; 117% in assay [15]; 69.1% in [16]; 109% in assay [17]; 128% in [18]. Also, the growth is 109% in assay [19] and 113% in [20].
